{"source": "PubChem BioAssay (Tox21)", "note": "Inconclusive results are not listed. Where a call stands in place of a potency, no number is given. Calls of active or inactive are those of the source. Calls follow the shape of the dose curve; as a rule, active = well fitted cell-killing curve with a large enough effect in the repeat runs; inconclusive = weak or mixed curves, or effect the other way; inactive = no such curve, though single readings can be large or run the other way. Potency is read from the fitted curve at half-maximal effect."}
{"assay": "qHTS assay for identifying genotoxic compounds that show differential cytotoxicity against isogenic chicken DT40 cell lines with known DNA damage response pathways - wild type cell line (AID 743012); also: nearly all actives have a fitted effect of over 60% in size", "conditions": "DT40 wild type chicken cells viability, CellTiter-Glo, 40 h; series mostly up to 68.4 µM", "excerpt": "U.S. Tox21 Program National Center for Advancing Translational Sciences [NCATS] NIH Chemical Genomics Center [NCGC] U.S. Environmental Protection Agency [EPA] National Institutes of Environmental Health Sciences [NIEHS] National Toxicology Program [NTP] U.S. Food and Drug Administration [FDA] Tox21 Assay Overview: DNA repair pathways play a critical role in cellular homeostasis by repairing DNA damage induced by endogenous processes and xenobiotics. Isogenic chicken DT40 cell lines deficient in different DNA repair pathways can be used to identify genotoxic compounds and aid in characterizing the nature of the DNA damage induced. Two DNA repair-deficient cell lines with disrupted genes, Rad54/Ku70 or Rev3, were used to screen the Tox21 10K compound library. Possible genotoxicity was based on the presence of a significant increase in cytotoxicity in one or more of the DNA repair-deficient cell lines compared to that observed in the parental DNA repair-proficient cell line. CellTiter Glo viability assay (Promega, Madison, WI) was used to measure cell viability in these cells after compound treatment. This assay includes the data from the wild type cell line.\nTox21 Assay Protocol Summary: 300 DT40 wild type cells in 5 uL/well were dispensed into white, solid-bottom 1536-well plates using a Multidrop Combi (ThermoFisher Scientific, Waltham, MA) dispenser. After the assay plates were incubated at 37 C/5% CO2 for approximately 0.5 hour, 23 nL of compounds dissolved in DMSO, positive controls or DMSO only was transferred into the assay plate by a pintool work station (Kalypsys, San Diego, CA). The assay plates were incubated at 37 C/5% CO2 for 40 hours. After 5 uL per well of CellTiter-Glo reagent was added into each well of the assay plates, the plates were incubated for 30 min at room temperature and the luminescence intensity of the plates was measured using a ViewLux (PerkinElmer, Shelton, CT) plate reader."}
{"smiles": "[O]=[Mo](=[O])=[O]", "Potency": "inactive"}
{"smiles": "CC(=O)Nc1ccc(OC(=O)c2ccccc2OC(C)=O)cc1", "Potency": "inactive"}
{"smiles": "C=C(C)C1CC=C(C)C(=O)C1", "note": "(stereo not given)", "Potency": "inactive"}
{"smiles": "N#CCC(=O)NN", "Potency": "inactive"}
{"smiles": "CC(=O)C1C(=O)C=C(C)OC1=O", "note": "(stereo not given)", "Potency": "inactive"}
{"smiles": "CCCc1ccc(O)cc1", "Potency": "inactive"}
{"smiles": "C=CCCCCCCCC", "Potency": "inactive"}
{"smiles": "CCCCCCCCCCCCCCCCCC#N", "Potency": "inactive"}
{"smiles": "CCCCCC/C=C/C(=O)OC", "Potency": "inactive"}
{"smiles": "O=[N+]([O-])c1c(Cl)cc(Cl)cc1Cl", "Potency": "inactive"}
{"smiles": "C/C=C(\\C)C(C)=O", "Potency": "inactive"}
{"smiles": "C=CC(=O)OCC1CCCO1", "note": "(stereo not given)", "Potency": "inactive"}
{"smiles": "O=C(Cn1ccnc1[N+](=O)[O-])NCc1ccccc1", "Potency": "inactive"}
{"smiles": "C[C@]12CCC(=O)C=C1CC[C@H]1[C@@H]3CC[C@](O)(C(=O)CO)[C@@]3(C)C[C@H](O)[C@@]12F", "Potency": "23.7 µM (active)"}
{"smiles": "COC(=O)/C=C\\C(=O)O", "Potency": "inactive"}
{"smiles": "Cc1c(Cl)cccc1Cl", "Potency": "inactive"}
{"smiles": "CC/C(C)=N\\O[Si](C)(O/N=C(\\C)CC)O/N=C(\\C)CC", "Potency": "inactive"}
{"smiles": "CCCCOC(=O)C(C)O", "note": "(stereo not given)", "Potency": "inactive"}
{"smiles": "Cc1ccccc1C(N)=O", "Potency": "inactive"}
{"smiles": "CCCC(=O)Nc1ccc(OCC(O)CNC(C)C)c(C(C)=O)c1", "note": "(stereo not given)", "Potency": "inactive"}
{"smiles": "Cn1nnc2c(C(N)=O)ncn2c1=O", "Potency": "inactive"}
{"smiles": "CC1c2ccccc2CN1NC(=O)c1ccc(Cl)c(S(N)(=O)=O)c1", "note": "(stereo not given)", "Potency": "inactive"}
{"smiles": "Cc1c(C(=O)c2c[nH]n(C)c2=O)ccc(S(C)(=O)=O)c1C1=NOCC1", "Potency": "inactive"}
{"smiles": "Cn1c(=O)c2c(ncn2CCO)n(C)c1=O", "Potency": "inactive"}
{"smiles": "OCC1CCC(CO)CC1", "note": "(stereo not given)", "Potency": "inactive"}
{"smiles": "c1ccc(B(c2ccccc2)c2ccccc2)cc1", "Potency": "inactive"}
{"smiles": "CC1OCCC1=O", "note": "(stereo not given)", "Potency": "inactive"}
{"smiles": "CCC/C=C(\\C=O)CC", "Potency": "inactive"}
{"smiles": "CNCCS(=O)(=O)O", "Potency": "inactive"}
{"smiles": "CSc1cnccn1", "Potency": "inactive"}
{"smiles": "CC(=O)c1cc(C)oc1C", "Potency": "inactive"}
{"smiles": "CC(C)COC(=O)c1ccccc1", "Potency": "inactive"}
{"smiles": "C/C=C(\\C)C(=O)OCCc1ccccc1", "Potency": "inactive"}
{"smiles": "COc1nc(N)nc2nc[nH]c12", "Potency": "inactive"}
{"smiles": "COc1ccc(CCO)cc1", "Potency": "inactive"}
{"smiles": "C#CCN[C@@H]1CCc2ccccc21", "Potency": "inactive"}
{"smiles": "N#Cc1ccccc1O", "Potency": "inactive"}
{"smiles": "CCCCCCCCCCCCCCCCCCOCCO", "Potency": "inactive"}
{"smiles": "C/C(CC(C)C)=N\\O", "Potency": "inactive"}
{"smiles": "CC(O)CC(C)O", "note": "(stereo not given)", "Potency": "inactive"}
